# This is a sample that favours compounds with a hit; in the whole collection about 2.6% have one here.
# PHOSPHO1 inh: PubChem AID 1565; inhibition, % at 13.3 µM; Phosphoethanolamine/phosphocholine phosphatase (Homo sapiens), Q8TCT1; 290,000 compounds, 1.1% hits; recombinant PHOSPHO1, absorbance phosphatase assay; in the data active = inhibition above about 60%
# Target sequence (Q8TCT1 whole entry, looked up): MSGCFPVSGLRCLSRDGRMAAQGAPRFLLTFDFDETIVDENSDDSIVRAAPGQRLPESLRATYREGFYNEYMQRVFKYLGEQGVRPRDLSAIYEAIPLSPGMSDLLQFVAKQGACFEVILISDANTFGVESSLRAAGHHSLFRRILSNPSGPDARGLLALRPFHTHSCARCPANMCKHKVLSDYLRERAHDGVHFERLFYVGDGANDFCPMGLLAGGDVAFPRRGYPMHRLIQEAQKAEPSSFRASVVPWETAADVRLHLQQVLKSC
# eIF4H inh: human eIF4H binding inhibitors, primary screen, translation initiation inhibitor project, biochemical, uHTS, fluorescence polarization; Eukaryotic translation initiation factor 4H (Homo sapiens), Q15056; eIF4H fluorescence polarization binding assay; inhibition, % at 35 µM; 290,000 compounds, 0.94% hits;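 also: calls also rest on retests at 20 µM and on dose response follow-up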
# PABP1 MLLE inh: inhibitors of PABP1 MLLE–PAM2 peptide binding, primary screen, biochemical, fluorescence polarization, FITC-PAM2, GST-MLLE | inhibition, % at 20 µM | Polyadenylate-binding protein 1 (Homo sapiens), P11940 | 360,000 compounds, 0.36% hits; in the data active = inhibition above about 35%, passing the limit was not always enough
# CRFR2-BP antag: antagonists of CRF-BP/CRF-R2 complex, primary screen, cell-based, HEK293, calcium dye fluorescence, uHTS; inhibition, % at 11.8 µM; 350,000 compounds, 0.59% hits; AID 588475, 2011; CRF-induced calcium fluorescence;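 active = inhibition of the ligand-induced calcium signal above about 50% at the single tested concentration, limit read from the data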
# PABP FP inh: PABP poly(A) RNA binding inhibitors, primary screen, biochemical, fluorescence polarization, uHTS; Polyadenylate-binding protein 1 (Homo sapiens), P11940; inhibition, % at 35 µM; 290,000 compounds, 1% hits; AID 2014, 2009;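 also: calls also rest on retests at 20 µM and on dose response follow-up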
# Hits are given with their value; – = inactive; ? = inconclusive; · = not tested or not shown; + = active, no number. Unless noted, no rule for the calls is given here.
SMILES,PHOSPHO1 inh,eIF4H inh,PABP1 MLLE inh,CRFR2-BP antag,PABP FP inh
CS(=O)(=O)N(Cc1ccccc1)c1ccc(C(=O)NCCSCc2ccco2)cc1,–,–,44.8,–,–
NC(=O)C1(Nc2ccc(C(=O)O)cc2)CCCC1,·,·,–,–,·
CC(C)(C)c1cc(C(=O)N/N=C/c2ccco2)n[nH]1,–,–,–,–,–
N#Cc1c(-c2ccccc2Cl)cc(C2CC2)nc1N,84,–,–,–,–
COc1ccc(CCCc2nnc(SCC(=O)Nc3ccc(OC)cc3)o2)cc1,–,–,–,–,–
CC(C)(C)C(=O)Nc1sc(-c2ccccc2)cc1C(=O)O,–,–,–,–,–
CC(=O)N1c2ccc(S(=O)(=O)N(C)CC(=O)N3CCCC3)cc2CC1C (centres undefined),–,·,–,–,·
COc1ccc(OC)c(S(=O)(=O)NC(=O)C2(C)CCN2C(=O)C2(c3ccc(Cl)cc3)CC2)c1 (centres undefined),·,·,–,·,·
CC(=O)Nc1ccc(S(=O)(=O)NC(C)C(=O)OCC(=O)Nc2ccc(F)cc2Cl)cc1 (centres undefined),·,·,–,–,·
O=c1oc(/C=C/c2ccc([N+](=O)[O-])s2)nc2ccccc12,·,97,–,–,98
S=c1[nH]nc(Cc2cccc3ccccc23)n1-c1ccccc1,94,–,–,–,–
CCOc1ccccc1N(CC(=O)NCCSc1ccccn1)S(=O)(=O)c1ccc(C)cc1,–,85.6,–,–,86.1
CC(C)CC(=O)N1CCN(Cc2ccc(Cl)cc2)CC1,–,–,–,–,–
Cc1nc(NCc2ccco2)c2c3c(sc2n1)CCC3,–,–,–,–,–
NNC(=O)CSc1cccc2cccnc12,–,–,–,–,–
COc1ccccc1N(CC(=O)NCc1ccco1)S(=O)(=O)c1ccc(C)cc1,–,87.0,–,–,72.7
Cc1ccc(CNC(=O)CC[C@H]2O[C@@H](n3cc(C)c(=O)[nH]c3=O)C[C@@H]2O)o1,·,·,–,·,·
Cc1ccc(NCc2n[nH]c(=S)n2-c2ccccc2)cc1,–,–,–,–,–
COc1c(F)cccc1C1=CC(=O)C[C@H](c2ccc(F)cc2)C1,·,·,–,–,·
COc1cc(NC(=O)c2ccccc2-c2ccccc2)cc(OC)c1OC,–,–,·,·,–
CC(On1nnc2ccccc21)C(=O)N1CCN(Cc2ccccc2)CC1 (centres undefined),80,–,–,–,–
Fc1ccc(OCCCn2ccnc2)cc1,–,–,–,–,–
N#Cc1c(SCC(=O)Nc2nccs2)sc2c(O)cc(=O)[nH]c12,–,68,–,–,38
CCn1c(SCc2ccccc2Cl)nc2nc3c(cc2c1=O)CCCC3,–,+,–,–,60
Cc1ccc(-c2ccc(CN3C(C)C(=O)N(Cc4cn(Cc5ccco5)nn4)CCS3(=O)=O)cc2)cc1 (centres undefined),·,·,–,–,·
SMILES,PHOSPHO1 inh,eIF4H inh,PABP1 MLLE inh,CRFR2-BP antag,PABP FP inh
COc1ccc(N2Cc3cccc(C(=O)O)c3C2=O)cc1,–,93,–,–,68
Cc1ccc(C(=Cc2ccc([N+](=O)[O-])cc2)C(=O)O)cc1,·,·,–,–,·
COc1ccccc1NCCC(=O)OCC(=O)NCc1ccco1,–,96,–,–,45
COc1ccc(NC(=O)c2ccc(N3C(=O)C4CC=C(Cl)CC4C3=O)cc2)cc1 (centres undefined),–,–,–,–,–
CN(CCNC(=O)c1ccc(CS(=O)(=O)c2c(Cl)cccc2Cl)o1)CCc1ccccc1,65,–,–,–,–
COc1cc(/C=C2\C(=O)N(c3ccc(NC(C)=O)cc3)N=C2c2ccccc2)ccc1O,–,–,–,68,–
O=C(COC(=O)/C=C/c1ccco1)Nc1ncc(C(F)(F)F)cc1Cl,–,88,–,–,+
Cc1ccnc(NC(c2cccnc2)c2ccc3cccnc3c2O)c1 (centres undefined),–,–,–,–,–
CC1OC23CCCCC2C(C#N)(C(=N)O3)C1(C#N)C#N (centres undefined),–,–,–,–,–
CCOc1ccc(C2CC(c3ccc(CC)cc3)n3nc(N)nc3N2)cc1 (centres undefined),62.4,–,–,–,–
CCCc1cc(=O)[nH]c(SCC(=O)Nc2cc(S(=O)(=O)N3CCOCC3)ccc2Cl)n1,·,·,–,–,·
CC(=O)Nc1cc(-c2ccc(S(C)(=O)=O)cc2)cn2c(-c3ccc(F)c(Cl)c3)cnc12,·,·,–,·,·
O=C(O)Cc1csc(-c2ccccc2)n1,–,7.1,–,–,–
COc1ccc(N2CCN(CCCNC(=O)C(=O)c3c(C)[nH]c4ccccc34)CC2)cc1,–,–,–,62,–
CCOc1cc(N2CCOCC2)c(OCC)cc1NC(=O)[C@H](C)N1C(=O)C2CC=CCC2C1=O (some centres undefined),63,–,–,–,–
CCCSc1nnc(NC(=O)CSc2sc3c(O)cc(=O)[nH]c3c2C#N)s1,–,72,–,–,46
COc1ccccc1C1Nc2cccc3cccc(c23)N1,–,?,–,–,?
Cc1ccccc1-n1c(SCC(=O)N2CCN(c3ccccc3)CC2)nnc1-c1ccncc1,65.5,–,–,–,–
CCC(=O)N1CCc2cc(Br)cc(S(=O)(=O)N3CCCCC3CC)c21 (centres undefined),–,–,–,–,–
CC(C)NC(=O)C1CCN(Cc2cccc(OCc3ccccc3)c2)CC1,·,·,–,–,·
CCCCNC(=O)C1(C)CCCCN1CC(=O)c1ccc(OC)cc1 (centres undefined),·,·,–,·,·
Cc1ccc(S(=O)(=O)N(C)C[C@@H]2OCc3cn(nn3)CCCC(=O)N([C@H](C)CO)C[C@H]2C)cc1,·,·,–,·,·
Cc1ccc(C(=O)Nc2cccnc2)cc1C,·,·,–,–,·
CN(C)c1oc(-c2ccccc2[N+](=O)[O-])nc1C#N,–,–,42,–,–
CCOC(=O)c1sc2cc([N+](=O)[O-])cc(SCC(=O)OC)c2c1N,99.2,–,–,–,–
SMILES,PHOSPHO1 inh,eIF4H inh,PABP1 MLLE inh,CRFR2-BP antag,PABP FP inh
O=C(NCCCN1CCCCC1)C1CCN(c2ncnc3c2nc2n3CCCCC2)CC1,–,–,–,–,–
Cc1nc(CCNC(=O)CC2C(=O)NCCN2Cc2ccccc2)sc1C (centres undefined),–,–,38,–,–
CN(C)c1cccc(CNC(=O)c2csc([C@H]3C[C@H](O)[C@@H](CO)O3)n2)c1,·,·,–,·,·
O=[N+]([O-])c1ccc(O)c(Nc2ncnc3ccccc23)c1,–,–,–,63,–
O=C(COC(=O)/C=C/c1cccc(F)c1)NC1CCCCC1,·,·,–,–,·
CCN(CC)C(=O)C(=O)Nc1cc(C(F)(F)F)ccc1Cl,75,–,–,–,–
CC(O)(Cc1ccccn1)Cc1ccccn1,·,·,–,–,·
Cc1cnc(CNC(=O)CC2C(=O)NCCN2Cc2ccccc2F)cn1 (centres undefined),–,–,–,–,–
CC1(C(=O)N2CCCCC2)CCN1C(=O)c1ccccc1CCc1ccccc1 (centres undefined),·,·,–,·,·

# Screening data from PubChem.
